Results as given in PubChem BioAssay AID1159580 (chemical genetic matrix, 2015).
Where “and” joins values, the source holds several entries; their conditions need not be identical. Equal entries are not always repeated. The campaign covered roughly 5,500 compounds. About 2,000 (36%) were called active. Not shown: some 18% with an inconclusive outcome. No stated cut-off is given here; in the data, active means normalized growth mostly below about 0.91 (no sharp cut-off); inconclusive means no clear call, values can overlap the other calls; inactive means mostly above about 0.92. The list shows a part of the results.

Experiment: chemical genetic growth profiling, strain panel (AID 1159580);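 further: tested at 20 µM; growth read once vehicle control cultures reached saturation at 30 °C; 1 = growth at the plate median or of vehicle wells; lower values mean less growth of the strain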
Settings: S. cerevisiae deletion strains, growth OD

Measured: normalized growth

CCN(CC)CCCC(C)Nc1ccnc2cc(Cl)ccc12 (configuration not stated)
inactive: locus YAL013W, strain DEP1, active compounds read low 1.02 and 1.01 | locus YAL021C, strain ccr4, active compounds read low 1.04 | locus YAL026C, strain drs2, active compounds read low 1.02 | locus YAL030W, strain snc1, active compounds read low 1.02 | locus YAL040C, strain CLN3, active compounds read low 1.01 | locus YBL061C, strain skt5, active compounds read low 1.03 | locus YBR009C, strain hhf1, active compounds read low 1.01 | locus YBR021W, strain FUR4, active compounds read low 0.976 | locus YBR023C, strain chs3, active compounds read low 1.03 | locus YBR171W, strain sec66, active compounds read low 1.05 | locus YBR229C, strain ROT2, active compounds read low 1.01 | locus YBR231C, strain swc5, active compounds read low 1.03 | locus YBR279W, strain paf1, active compounds read low 1.02 | locus YCL011C, strain gbp2, active compounds read low 1.04 | locus YCL016C, strain dcc1, active compounds read low 1.03 | locus YCL029C, strain bik1, active compounds read low 1.01 | locus YCL061C, strain MRC1 (second series), active compounds read low 1.01 | locus YCL069W, strain vba3, active compounds read low 1.03 | locus YCR088W, strain abp1, active compounds read low 1.02 | locus YDL005C, strain med2, active compounds read low 1.03 | locus YDL035C, strain GPR1, active compounds read low 0.995 | locus YDL040C, strain nat1, active compounds read low 1.03 | locus YDL074C, strain BRE1, active compounds read low 1.04 | locus YDL101C, strain DUN1, active compounds read low 1.04 | locus YDL134C, strain PPH21, active compounds read low 0.985 | locus YDL185W, strain tfp1, active compounds read low 1 | locus YDL192W, strain arf1, active compounds read low 1 | locus YDR001C, strain nth1, active compounds read low 1.03 | locus YDR069C, strain doa4, active compounds read low 0.998 | locus YDR101C, strain arx1, active compounds read low 0.993 | locus YDR137W, strain rgp1, active compounds read low 1.06 | locus YDR159W, strain sac3, active compounds read low 1.06 | locus YDR162C, strain NBP2, active compounds read low 1.01 | locus YDR195W, strain ref2 1.07 | locus YDR297W, strain sur2, active compounds read low 1.03 | locus YDR318W, strain mcm21, active compounds read low 1.02 | locus YDR334W, strain swr1, active compounds read low 1.03 | locus YDR335W, strain msn5, active compounds read low 1.03 | locus YDR363W, strain ESC2, active compounds read low 1.01 | locus YDR388W, active compounds read low 1.01 | locus YDR392W, strain spt3, active compounds read low 0.937 | locus YDR502C, strain sam2, active compounds read low 0.995 | locus YEL003W, strain gim4, active compounds read low 1.03 | locus YEL037C, strain rad23, active compounds read low 1.03 | locus YEL061C, strain CIN8 (second series), active compounds read low 1.03 | locus YEL061C, strain CIN8, active compounds read low 1.01 | locus YER002W, strain NOP16, active compounds read low 0.994 | locus YER015W, strain faa2, active compounds read low 1.03 | locus YER016W, strain bim1, active compounds read low 1 | locus YER110C, active compounds read low 1.02 | locus YER111C, strain swi4, active compounds read low 1.04 | locus YER155C, strain BEM2 (second series), active compounds read low 0.966 | locus YER155C, strain BEM2, active compounds read low 1.01 | locus YER167W, strain BCK2, active compounds read low 1.01 | locus YFR010W, strain ubp6, active compounds read low 1.03 | locus YGL078C, strain dbp3, active compounds read low 1.02 | locus YGL086W, strain mad1, active compounds read low 0.996 | locus YGL167C, strain pmr1, active compounds read low 1.04 | locus YGL173C, strain kem1, active compounds read low 1.04 | locus YGL227W, strain vid30, active compounds read low 1.03 | locus YGL240W, strain doc1, active compounds read low 1.03 | locus YGL248W, strain PDE1, active compounds read low 1.04 | locus YGL253W, strain hxk2, active compounds read low 1.01 | locus YGR135W, strain pre9, active compounds read low 1.04 | locus YGR252W, strain gcn5, active compounds read low 1.02 | locus YHR013C, strain ard1, active compounds read low 0.965 | locus YHR027C, strain rpn1, active compounds read low 1.03 | locus YHR030C, strain SLT2, active compounds read low 1 and 0.96 | locus YHR079C, strain IRE1 (second series), active compounds read low 1.01 | locus YHR079C, strain IRE1, active compounds read low 0.961 | locus YHR094C, strain hxt1, active compounds read low 1.01 | locus YHR129C, strain ARP1, active compounds read low 1.02 | locus YHR142W, strain chs7, active compounds read low 1.04 | locus YHR200W, strain rpn10, active compounds read low 1.01 | locus YIL066C, strain RNR3, active compounds read low 1.02 | locus YIL073C, strain SPO22, active compounds read low 1.01 | locus YIL125W, strain kgd1, active compounds read low 1 | locus YIR030C, strain dcg1, active compounds read low 1 | locus YJL092W, strain hpr5, active compounds read low 1.02 | locus YJL095W, strain BCK1 (second series), active compounds read low 1.03 | locus YJL095W, strain BCK1, active compounds read low 1.07 and 0.962 | locus YJL115W, strain asf1, active compounds read low 1.05 | locus YJL129C, strain trk1, active compounds read low 1.02 | locus YJL134W, strain LCB3, active compounds read low 1.01 | locus YJL154C, strain vps35, active compounds read low 1.02 | locus YJL164C, strain tpk1, active compounds read low 1.02 | locus YJL166W, strain qcr8, active compounds read low 1 | locus YJL168C, strain set2, active compounds read low 1.01 | locus YJL187C, strain SWE1 (second series), active compounds read low 1.05 | locus YJL187C, strain SWE1, active compounds read low 1.03 | locus YJR043C, strain POL32, active compounds read low 0.981 | locus YJR066W, strain TOR1, active compounds read low 0.979
